Source: the supplement of paper PMC10849652
About 7,900 targets were measured; listed, in parts, are those with a hit and a random draw of the rest. About 0.6% of all pairs of compound and target were hits. Unmarked numbers belong to inactive results.

Experiments:
Test in all cases: log2 fold change, soluble protein after heating vs DMSO (PISA); higher = thermal stabilisation; K562 cells, 10 uM, 30 min; active = over 0.2 and 3.5 SD of the protein, either way, in both replicates (recomputed)
[1] = compound: C#Cc1cccc(Nc2ncnc3cc(OCCOC)c(OCCOC)cc23)c1 [erlotinib]
Method in brief: (§1)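 Values are thermal stability changes relative to control samples and are taken from duplicates. They are stated as log2 fold changes. Before quantification by TMTpro 16plex LC-MS/MS with equalised channel sums, K562 cells at 2×10^6 cells/mL were treated with 10 μM compound for 30 min, heated in aliquots for 3 min across 48°C-58°C, pooled, extracted in PBS with 0.5% NP-40 at 4°C, and centrifuged at 21,000xg for 90 min to give the soluble supernatant.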

[2] = compound: C/C(=N\NC(=O)C1=CC(=CC=C1)S(=O)(=O)N2CCOCC2)/C3=C(C=CC(=C3)Cl)O
Method in brief: as §1

[3] = compound: C1=CC(=C(C=C1Cl)C2=NC3=NC=CN=C3C(=N2)NC4=CC=NC=C4)F
Method in brief: as §1

[4] = compound: C1=CC(=CC=C1C2=NC3=C(N2)C=C(C=C3)C(=O)N)OC4=CC=C(C=C4)Cl
Method in brief: as §1

[5] = compound: C1=CC2=C(C=CC(=C2)/C=C\3/C(=O)NC(=NCC4=CC=CS4)S3)N=C1
Method in brief: as §1

[6] = compound: C1=CC2=NC=CN=C2C=C1/C=C/3\C(=O)NC(=O)S3
Method in brief: as §1

[7] = compound: C1=CC=C(C=C1)C2=NC(=C(N2)C3=CC=NC=C3)C4=CC(=C(C=C4)Cl)O
Method in brief: as §1

[8] = compound: C1=CC=C2C(=C1)C3=NNC4=CC=CC(=C43)C2=O
Method in brief: as §1

[9] = compound: C1CCN(C1)C(=O)NC2=CC=CC(=C2)NC3=NC=C(C(=N3)NCCC4=CN=CN4)Br
Method in brief: as §1

[10] = compound: C1CN(CCC1(CC2=CC=C(C=C2)Cl)N)C3=NC=NC4=C3C=CN4
Method in brief: as §1

[11] = compound: C1COCCN1CCN2C3=CC=CC=C3N=C2NC(=O)C4=CC(=CC=C4)[N+](=O)[O-] [IRAK-1-4 Inhibitor I]
Method in brief: as §1

[12] = compound: C=CC(=O)N1CCC[C@@H](n2nc(-c3ccc(Oc4ccccc4)cc3)c3c(N)ncnc32)C1 [ibrutinib]
Method in brief: as §1

[13] = compound: CC(=O)c1cnc2ccc(-c3cc(Cl)c(O)c(Cl)c3)nc2c1N[C@H]1CC[C@H](CN(C)C)CC1
Method in brief: as §1

[14] = compound: CC(C)(C)Cn1c(N)nc2ccc(-c3[nH]c(C(C)(C)C)nc3-c3ccc(F)cc3)nc21 [ralimetinib]
Method in brief: as §1

[15] = compound: CC(C)(O)CC(=O)NCCn1ccc2ncnc(Nc3ccc(Oc4cccc(C(F)(F)F)c4)c(Cl)c3)c21
Method in brief: as §1

[16] = compound: CC(C)C1=C2N=C(C=C(N2N=C1)NCC3=CC=CC=C3)NCCCCCCN
Method in brief: as §1

[17] = compound: CC(C)C[C@@H](C=O)NC(=O)[C@H](CC(C)C)NC(=O)[C@H](CC(C)C)NC(=O)OCc1ccccc1
Method in brief: as §1

[18] = compound: CC(C)N(C[C@H]1O[C@@H](n2cnc3c(N)ncnc32)[C@H](O)[C@@H]1O)[C@H]1C[C@@H](CCc2nc3cc(C(C)(C)C)ccc3[nH]2)C1 [pinometostat]
Method in brief: as §1

[19] = compound: CC1=C(C(CC(=O)N1)C2=CC=C(C=C2)C(F)(F)F)C(=O)NC3=C(C=C4C(=C3)C=NN4)F
Method in brief: as §1

[20] = compound: CC1=C(C2=C(C=C1)C(=O)C3=CC=CC=C3N2CCCN)C
Method in brief: as §1

Sequence of UniProt Q8N6R0 (Q8N6R0 whole entry, looked up): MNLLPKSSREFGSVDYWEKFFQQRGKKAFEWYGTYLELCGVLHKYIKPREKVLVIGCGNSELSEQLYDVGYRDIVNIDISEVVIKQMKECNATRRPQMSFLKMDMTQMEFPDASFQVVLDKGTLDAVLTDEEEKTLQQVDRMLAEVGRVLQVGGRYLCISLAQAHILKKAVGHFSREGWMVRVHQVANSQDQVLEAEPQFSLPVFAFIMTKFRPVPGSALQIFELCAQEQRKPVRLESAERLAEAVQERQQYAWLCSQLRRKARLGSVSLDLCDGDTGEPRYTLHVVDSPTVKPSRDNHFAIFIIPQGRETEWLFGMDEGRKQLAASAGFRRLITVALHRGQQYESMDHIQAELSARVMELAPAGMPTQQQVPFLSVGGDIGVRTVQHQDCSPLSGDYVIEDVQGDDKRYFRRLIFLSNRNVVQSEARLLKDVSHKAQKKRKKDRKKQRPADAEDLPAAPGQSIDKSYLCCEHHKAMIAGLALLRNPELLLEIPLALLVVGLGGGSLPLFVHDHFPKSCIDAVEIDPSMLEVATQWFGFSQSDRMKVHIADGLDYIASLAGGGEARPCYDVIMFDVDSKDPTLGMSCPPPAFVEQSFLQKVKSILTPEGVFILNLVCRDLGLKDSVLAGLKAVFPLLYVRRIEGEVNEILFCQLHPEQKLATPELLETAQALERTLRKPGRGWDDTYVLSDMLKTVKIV
Sequence of UniProt Q8NBA8 (Q8NBA8 whole entry, looked up): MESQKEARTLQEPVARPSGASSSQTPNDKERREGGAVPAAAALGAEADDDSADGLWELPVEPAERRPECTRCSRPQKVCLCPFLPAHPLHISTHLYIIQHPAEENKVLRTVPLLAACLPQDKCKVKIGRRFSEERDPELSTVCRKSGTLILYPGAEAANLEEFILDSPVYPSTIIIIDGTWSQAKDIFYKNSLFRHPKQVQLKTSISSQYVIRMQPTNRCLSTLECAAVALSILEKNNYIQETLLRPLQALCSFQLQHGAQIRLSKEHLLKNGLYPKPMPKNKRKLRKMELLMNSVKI
Sequence of UniProt Q9GZT9 (Q9GZT9 whole entry, looked up): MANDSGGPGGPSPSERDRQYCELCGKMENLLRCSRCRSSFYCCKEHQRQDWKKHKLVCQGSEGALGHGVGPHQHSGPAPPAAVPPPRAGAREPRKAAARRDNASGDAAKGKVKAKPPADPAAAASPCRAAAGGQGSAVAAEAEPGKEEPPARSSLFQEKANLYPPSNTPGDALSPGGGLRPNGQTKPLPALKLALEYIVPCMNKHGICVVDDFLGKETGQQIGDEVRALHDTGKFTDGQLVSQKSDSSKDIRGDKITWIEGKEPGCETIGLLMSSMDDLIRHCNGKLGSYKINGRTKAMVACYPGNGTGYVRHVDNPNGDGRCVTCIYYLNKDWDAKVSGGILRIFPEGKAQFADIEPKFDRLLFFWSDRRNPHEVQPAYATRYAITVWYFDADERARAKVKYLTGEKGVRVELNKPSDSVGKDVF
Sequence of UniProt O75822 (O75822 whole entry, looked up): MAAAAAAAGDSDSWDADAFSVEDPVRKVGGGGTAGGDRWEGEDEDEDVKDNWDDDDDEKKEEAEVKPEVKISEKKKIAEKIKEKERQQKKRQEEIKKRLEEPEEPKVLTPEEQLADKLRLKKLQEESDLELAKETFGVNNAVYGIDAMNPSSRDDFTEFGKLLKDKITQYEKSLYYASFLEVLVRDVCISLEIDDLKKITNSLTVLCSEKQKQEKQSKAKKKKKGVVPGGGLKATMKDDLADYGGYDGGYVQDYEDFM
Sequence of UniProt O76075 (O76075 whole entry, looked up): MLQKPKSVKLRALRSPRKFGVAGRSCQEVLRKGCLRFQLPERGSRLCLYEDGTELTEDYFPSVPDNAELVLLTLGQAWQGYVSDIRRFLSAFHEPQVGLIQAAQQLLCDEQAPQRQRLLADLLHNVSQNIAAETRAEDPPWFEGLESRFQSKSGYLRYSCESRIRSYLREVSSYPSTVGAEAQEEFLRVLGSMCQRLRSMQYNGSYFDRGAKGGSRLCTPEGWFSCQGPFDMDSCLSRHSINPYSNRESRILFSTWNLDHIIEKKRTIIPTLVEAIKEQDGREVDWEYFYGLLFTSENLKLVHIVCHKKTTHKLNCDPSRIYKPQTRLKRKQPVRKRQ
Sequence of UniProt Q0VG06 (Q0VG06 whole entry, looked up): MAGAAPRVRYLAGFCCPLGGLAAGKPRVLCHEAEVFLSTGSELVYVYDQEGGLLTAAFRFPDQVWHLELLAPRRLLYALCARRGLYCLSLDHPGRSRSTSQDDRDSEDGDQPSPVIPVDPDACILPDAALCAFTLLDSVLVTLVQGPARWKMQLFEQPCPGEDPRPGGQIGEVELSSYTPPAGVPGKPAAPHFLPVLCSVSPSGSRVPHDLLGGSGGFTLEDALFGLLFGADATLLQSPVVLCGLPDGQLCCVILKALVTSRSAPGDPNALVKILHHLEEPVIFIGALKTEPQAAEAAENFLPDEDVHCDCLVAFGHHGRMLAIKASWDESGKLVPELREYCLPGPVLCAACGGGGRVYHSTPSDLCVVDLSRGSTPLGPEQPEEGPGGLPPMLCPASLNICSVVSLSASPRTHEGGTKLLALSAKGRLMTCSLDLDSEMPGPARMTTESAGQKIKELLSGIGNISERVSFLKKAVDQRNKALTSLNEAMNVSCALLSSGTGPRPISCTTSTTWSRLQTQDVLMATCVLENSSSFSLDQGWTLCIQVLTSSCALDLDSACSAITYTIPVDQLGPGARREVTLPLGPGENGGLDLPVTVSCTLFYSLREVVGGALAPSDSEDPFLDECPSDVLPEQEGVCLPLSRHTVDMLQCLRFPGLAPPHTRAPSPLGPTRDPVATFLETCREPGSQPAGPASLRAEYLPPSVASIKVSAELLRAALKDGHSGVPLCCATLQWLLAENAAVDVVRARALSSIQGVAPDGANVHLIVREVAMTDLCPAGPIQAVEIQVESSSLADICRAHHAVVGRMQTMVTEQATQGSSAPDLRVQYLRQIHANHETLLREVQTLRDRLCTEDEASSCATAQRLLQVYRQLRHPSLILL
Sequence of UniProt Q8TAG9 (Q8TAG9 whole entry, looked up): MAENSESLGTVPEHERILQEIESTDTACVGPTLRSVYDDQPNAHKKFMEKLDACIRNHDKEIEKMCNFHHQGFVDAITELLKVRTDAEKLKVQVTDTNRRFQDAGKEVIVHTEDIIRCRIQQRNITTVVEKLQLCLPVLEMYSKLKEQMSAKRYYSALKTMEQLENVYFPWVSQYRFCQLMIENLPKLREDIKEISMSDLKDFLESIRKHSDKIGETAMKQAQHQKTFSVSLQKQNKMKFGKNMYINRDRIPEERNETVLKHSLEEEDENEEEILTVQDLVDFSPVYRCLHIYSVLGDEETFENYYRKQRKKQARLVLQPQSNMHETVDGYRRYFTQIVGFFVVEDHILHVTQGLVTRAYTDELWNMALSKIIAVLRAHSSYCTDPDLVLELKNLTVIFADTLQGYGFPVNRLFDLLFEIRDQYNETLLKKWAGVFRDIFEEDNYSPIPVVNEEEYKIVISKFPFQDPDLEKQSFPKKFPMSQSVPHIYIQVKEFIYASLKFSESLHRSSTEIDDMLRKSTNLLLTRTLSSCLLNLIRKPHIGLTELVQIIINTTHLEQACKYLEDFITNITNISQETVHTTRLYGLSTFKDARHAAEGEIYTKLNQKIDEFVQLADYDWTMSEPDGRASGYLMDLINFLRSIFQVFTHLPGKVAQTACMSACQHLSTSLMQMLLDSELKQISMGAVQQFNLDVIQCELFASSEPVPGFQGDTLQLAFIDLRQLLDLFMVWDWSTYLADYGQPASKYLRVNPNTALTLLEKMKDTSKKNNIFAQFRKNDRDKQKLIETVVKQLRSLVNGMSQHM
Sequence of UniProt P26641 (P26641 whole entry, looked up): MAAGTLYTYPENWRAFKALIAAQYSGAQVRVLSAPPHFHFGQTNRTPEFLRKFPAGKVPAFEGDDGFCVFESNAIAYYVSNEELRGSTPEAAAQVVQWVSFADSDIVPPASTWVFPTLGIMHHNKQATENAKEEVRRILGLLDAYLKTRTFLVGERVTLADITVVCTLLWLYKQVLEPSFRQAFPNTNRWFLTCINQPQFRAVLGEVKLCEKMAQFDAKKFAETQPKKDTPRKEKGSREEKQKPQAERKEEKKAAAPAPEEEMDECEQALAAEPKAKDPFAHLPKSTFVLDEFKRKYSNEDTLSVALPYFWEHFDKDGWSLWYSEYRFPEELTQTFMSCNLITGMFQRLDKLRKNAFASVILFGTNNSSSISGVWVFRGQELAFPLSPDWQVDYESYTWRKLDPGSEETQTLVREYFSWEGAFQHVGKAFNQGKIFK
Sequence of UniProt Q96E09 (Q96E09 whole entry, looked up): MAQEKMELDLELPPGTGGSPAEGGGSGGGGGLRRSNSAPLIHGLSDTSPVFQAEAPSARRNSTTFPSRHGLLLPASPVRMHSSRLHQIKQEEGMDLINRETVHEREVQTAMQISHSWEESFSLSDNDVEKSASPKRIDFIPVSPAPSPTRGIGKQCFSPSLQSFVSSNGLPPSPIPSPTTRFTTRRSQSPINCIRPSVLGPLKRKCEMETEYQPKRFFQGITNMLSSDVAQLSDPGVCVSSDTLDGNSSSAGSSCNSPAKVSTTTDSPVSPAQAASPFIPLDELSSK
Sequence of UniProt Q15392 (Q15392 whole entry, looked up): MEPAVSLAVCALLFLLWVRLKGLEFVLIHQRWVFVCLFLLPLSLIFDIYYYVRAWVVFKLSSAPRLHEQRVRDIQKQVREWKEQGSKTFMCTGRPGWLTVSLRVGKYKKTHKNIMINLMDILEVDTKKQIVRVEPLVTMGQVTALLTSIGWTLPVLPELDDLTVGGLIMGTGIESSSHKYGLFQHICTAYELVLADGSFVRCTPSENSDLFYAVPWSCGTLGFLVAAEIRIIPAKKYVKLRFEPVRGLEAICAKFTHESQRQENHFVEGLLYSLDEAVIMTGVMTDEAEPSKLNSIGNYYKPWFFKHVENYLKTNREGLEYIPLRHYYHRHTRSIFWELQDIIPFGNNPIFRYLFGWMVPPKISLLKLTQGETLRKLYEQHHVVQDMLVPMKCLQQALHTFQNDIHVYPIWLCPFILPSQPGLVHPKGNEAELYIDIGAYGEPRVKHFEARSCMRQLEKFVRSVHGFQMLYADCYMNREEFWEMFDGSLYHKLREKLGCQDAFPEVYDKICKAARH

Target	log2 fold change [1]	log2 fold change [2]	log2 fold change [3]	log2 fold change [4]	log2 fold change [5]	log2 fold change [6]	log2 fold change [7]	log2 fold change [8]	log2 fold change [9]	log2 fold change [10]	log2 fold change [11]	log2 fold change [12]	log2 fold change [13]	log2 fold change [14]	log2 fold change [15]	log2 fold change [16]	log2 fold change [17]	log2 fold change [18]	log2 fold change [19]	log2 fold change [20]
DAG1 (UniProt Q14118)	0.055	0.067	-0.043	0	-0.038	-0.037	-0.154	-0.06	-0.009	0.035	-0.019	-0.024	-0.029	-0.076	0.003	0.169	0.008	0.04	-0.008	0.067
DHCR24 (UniProt Q15392)	0.393	0.068	-0.151	0.092	0.081	-0.024	0.03	-0.009	-0.066	-0.074	-0.036	0.02	0.157	0.04	0.041	1.14 (active)	0.022	0.05	-0.104	0.212
DFFB (UniProt O76075)	-0.015	0.103	0.022	0.035	0.101	0.016	0.037	-0.005	-0.305 (active)	-0.039	-0.002	-0.047	0.011	0.005	-0.148	0.066	0.045	0.008	-0.052	0.009
DNAH11 (UniProt Q96DT5)	-0.252	-0.237	0.001	0.085	0.012	-0.023	-0.28	-0.001	0.125	0.119	0.038	0.103	0.126	-0.285	0.047	-0.001	0.041	-0.019	-0.012	-0.137
EGLN1 (UniProt Q9GZT9)	0.035	-0.355 (active)	0.075	-0.035	0.043	-0.08	0.021	-0.02	0.01	-0.003	0.016	-0.054	-0.027	-0.034	-0.01	-0.083	0.018	0.045	-0.002	-0.029
DNAJB1 (UniProt P25685)	0.005	0.017	0.012	0.008	0.024	0.053	0.024	-0.025	-0.019	0.009	-0.059	-0.011	-0.017	0	-0.012	-0.015	-0.065	-0.086	-0.004	0.022
EXOC6 (UniProt Q8TAG9)	0.073	0.127	0.006	-0.025	0.096	0.076	0.069	0.003	-0.045	-0.042	-0.046	-0.007	-0.014	0.102	-0.084	-0.397 (active)	0.042	0.056	0.158	0.032
DNM2 (UniProt P50570)	0.042	0.065	0.01	-0.025	0.046	-0.001	0.019	0.033	0.015	-0.003	0.022	0.017	-0.023	-0.02	-0.081	-0.075	0.029	-0.014	-0.012	0.076
EIF3J (UniProt O75822)	0.056	-0.004	0.068	-0.033	0.012	0.048	0.101	0.021	0.009	-0.01	0.118	-0.031	0.035	0.093	-0.031	-0.007	-0.079	-0.007	-0.019	-0.025
DTWD2 (UniProt Q8NBA8)	0.017	0.018	0.014	-0.095	-0.124	0.072	0.065	0.033	0.066	-0.02	0.094	0.001	0.009	0.092	-0.07	-0.179	0.003	0.082	0.031	-0.004
DNAJC1 (UniProt Q96KC8)	0.001	0.096	0.059	0.014	0.082	0.004	-0.021	-0.022	-0.001	0.027	0.017	0.02	-0.026	-0.081	-0.117	-0.462 (active)	0.025	-0.037	-0.012	0.019
DAB2 (UniProt P98082)	0.107	0.112	0.01	-0.035	0.037	0.008	0.002	0.019	-0.156	-0.006	-0.009	0.004	-0.093	0.082	-0.119	-0.02	0.138	0.049	-0.031	-0.075
FAM122A (UniProt Q96E09)	0.095	0.073	0.053	-0.025	-0.068	0.051	-0.019	0.03	0.031	-0.075	0.002	0.016	-0.015	-0.053	0.105	0.066	0.016	-0.008	0.007	-0.117
EEF1G isoform 2 (UniProt P26641)	-0.051	0.062	-0.009	-0.016	-0.036	-0.021	0.083	0.012	0.001	-0.031	-0.02	-0.083	0.044	0.059	0.006	-0.067	-0.024	0.042	-0.015	0.017
FAAP100 (UniProt Q0VG06)	0.003	0.019	0.246	0.037	0.052	0.17	-0.024	0.023	-0.122	0.004	0.026	-0.247	-0.025	-0.065	-0.085	-0.043	-0.05	0.013	-0.097	0.055
EEF1AKNMT (UniProt Q8N6R0)	0.063	0.15	0.008	-0.022	0.114	0.013	0.091	0.058	0.023	-0.061	-0.081	-0.116	-0.026	0.141	-0.097	-0.199	0.127	0.354 (active)	-0.029	0.13
